The list is not random: actives were taken first. Their share in the collection is about 0.9%.
SRC2 TRFRET art = TR-FRET artefact, counter-screen to PPARgamma/SRC-2 agonist assay; TR-FRET ratio at 8 µM; stronger effect = higher value; hit rate 0.4% among 200,000
PPARg SRC2 recr = promotes SRC-2 coactivator recruitment by human PPARgamma; P37231; PPARgamma LBD-SRC-2 recruitment, biochemical; activation, % at 8 µM; hit rate 0.34% among 200,000; in the data active = activation above about 22%
Target sequence (P37231 whole entry, looked up, the tested form may be a part): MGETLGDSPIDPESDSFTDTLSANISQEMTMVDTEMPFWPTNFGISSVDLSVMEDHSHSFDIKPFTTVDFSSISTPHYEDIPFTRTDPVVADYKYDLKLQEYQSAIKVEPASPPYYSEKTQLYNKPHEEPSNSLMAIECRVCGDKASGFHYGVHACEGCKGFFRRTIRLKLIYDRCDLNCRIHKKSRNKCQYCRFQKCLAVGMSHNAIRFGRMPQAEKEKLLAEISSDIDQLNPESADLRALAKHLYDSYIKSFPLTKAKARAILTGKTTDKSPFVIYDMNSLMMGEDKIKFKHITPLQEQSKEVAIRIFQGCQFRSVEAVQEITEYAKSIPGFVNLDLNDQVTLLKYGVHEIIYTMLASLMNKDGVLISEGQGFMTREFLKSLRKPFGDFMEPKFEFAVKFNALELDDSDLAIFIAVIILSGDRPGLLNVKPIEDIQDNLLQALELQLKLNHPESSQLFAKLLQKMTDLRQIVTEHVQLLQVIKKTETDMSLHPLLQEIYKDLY
SRC3 TRFRET art = counter-screen for PPARgamma SRC-3 recruitment agonists: TR-FRET artefact. AID 1048. hit rate 0.39% among 99,000. TR-FRET ratio at 8 µM. PPARgamma/SRC-3 format; stronger effect = higher value
PPARg SRC-1 ag = agonists of human PPARgamma SRC-1 coactivator recruitment; P37231; PPARgamma-SRC-1 coactivator recruitment biochemical assay; activation, % at 8 µM; hit rate 0.41% among 200,000; AID 631; in the data active = activation above about 19%
PPARg SRC3 recr = PPARgamma-driven SRC-3 recruitment agonism; AID 731; P37231; biochemical PPARgamma/SRC-3 coactivator recruitment assay; activation, % at 8 µM; hit rate 0.26% among 200,000; in the data active = activation above about 23%
SRC1 TRFRET art = counter-screen for PPARgamma SRC-1 recruitment agonists: TR-FRET artefact | hit rate 0.34% among 99,000 | AID 1051 | TR-FRET detection artefact counter-screen, emission ratio; stronger effect = higher value | TR-FRET ratio at 8 µM; in the data active = TR-FRET ratio above about 2300
PPARg SRC2 conf = human PPARgamma SRC-2 recruitment agonism, confirmation. hit rate 52% among 790. biochemical SRC-2 recruitment by PPARgamma. activation, % at 8 µM. shares compounds with PPARg SRC3 recr; in the data active = activation above about 22%
PPARg SRC1 conf = human PPARgamma SRC-1 recruitment agonism, confirmation; shares compounds with PPARg SRC3 recr; PPARgamma–SRC-1 coactivator recruitment biochemical assay; activation, % at 8 µM; hit rate 43% among 790; in the data active = activation above about 20%
PPARg SRC3 conf = human PPARgamma SRC-3 recruitment agonism, confirmation; biochemical PPARgamma-SRC-3 coactivator recruitment, agonist mode; AID 1301; activation, % at 8 µM; hit rate 29% among 790; shares compounds with PPARg SRC3 recr; in the data active = activation above about 24%
Hits are given with their value; 0 = inactive; - = no result given; ! = a repeat was not active. Rule as the data show it, unless noted: active = TR-FRET ratio above about 2000; inactive = the rest.

SMILES	SRC2 TRFRET art	PPARg SRC2 recr	SRC3 TRFRET art	PPARg SRC-1 ag	PPARg SRC3 recr	SRC1 TRFRET art	PPARg SRC2 conf	PPARg SRC1 conf	PPARg SRC3 conf
CCn1c(=O)cc(SCC(=O)Nc2ccc(Cl)cc2)c2ccccc21	0	0	-	38.9	0	-	34.1	23.2	0
COc1cccc(C(=O)N=c2sc3cc(S(C)(=O)=O)ccc3n2C)c1	0	0	0	26.8	0	0	0	0	0
COc1ccc(OC)c(C(=O)COC(=O)CNC(=O)C2CCCCC2)c1	0	0	-	0	0	-	-	-	-
CCn1c(=O)cc(SCC(=O)Nc2ccc3c(c2)OCCO3)c2ccccc21	3434	84.9	-	68.6	92.3	-	65.0	45.7	43.4
O=C(Cc1ccccc1)Nn1c(O)c(/C=C2\C=Nc3ccccc32)sc1=S	0	23.9	0	0	0	0	0	0	0
COc1cccc(CNC23CC4CC(CC(C4)C2)C3)c1OCc1ccccc1	0	0	0	0	0	0	-	-	-
c1cc2c(cnc3cscc32)s1	2391	53	2526	49	29	3316	62	51	42
O=C(CSc1ncnc2c1oc1ccccc12)Nc1cccc(Cl)c1	0	25	-	0	33	-	27	22	0
Cc1cn(S(=O)(=O)c2ccc(Br)c3ccccc23)cn1	2712	49	-	31	52	-	40	26	28
CCC(OC(=O)c1cc2sccc2n1C)C(=O)NCc1ccco1 (configuration not stated)	0	0	-	31	0	-	0	25	26
Cc1ccc(CSC2=Nc3ccccc3C3=NC(=O)CN23)cc1	0	0	0	0	0	0	-	-	-
CCOC(=O)c1c(OCC)[nH]c2c1cc(O)c1ccccc12	0	0	-	18.9	0	-	0	0	0
COc1ccc(-c2oc3ncn4nc(Cc5ccccc5)nc4c3c2-c2ccc(OC)cc2)cc1	4122	69	-	84	0	-	0	0	0
CC(Sc1cnc2ccccc2n1)C(=O)O (configuration not stated)	0	26.0	-	0	0	-	0	0	0
CC(C)C(OC(=O)c1cc2occc2n1C)C(=O)NCc1ccc2c(c1)OCO2 (configuration not stated)	0	0	0	33	31	0	0	21	0
O=C(CSc1c2c(nc3cc(Cl)ccc13)CCCC2)NCc1ccco1	2007	26	-	0	0	-	29	21	0
CCOC(=O)N1CCC(Nc2c(N3CCN(c4cccc(C(F)(F)F)c4)CC3)c(=O)c2=O)CC1	0	0	-	0	0	-	-	-	-
CCOc1cc(CNc2ccc(N(C)C)cc2)cc(Br)c1OCC(=O)NC(C)(C)C	3290	123.4	-	55.4	127.8	-	0	0	0
Cc1onc(-c2c(F)cccc2Cl)c1C(=O)Nc1nnc(C2CC2)s1	0	0	-	0	0	-	-	-	-
Cc1cc(=O)oc2cc(OCc3ccc(C(=O)OCC(=O)Nc4ccccc4OC(F)F)cc3)ccc12	0	0	0	0	0	0	-	-	-
CC(Sc1ccc2ccccc2n1)C(=O)O (configuration not stated)	2286	23.0	-	29.6!	36.7	-	25.7	0	0
CC(C)(C)c1nc(NC(=O)Nc2ccccc2)sc1Br	0	0	0	0	0	0	-	-	-
O=C1CSC(c2ccccc2[N+](=O)[O-])N1CCc1ccccc1 (configuration not stated)	0	0	0	0	0	0	-	-	-
Cc1cc2cc(CNC(=O)c3ccc(S(=O)(=O)N4CCCCC4)cc3)ccc2n1C	4697	74	-	83	111	-	173	143	102
CS(=O)(=O)c1sc2nc(-c3cccs3)cc(-c3ccccc3)c2c1N	2002	30	-	22	0	-	28	22	0
SMILES	SRC2 TRFRET art	PPARg SRC2 recr	SRC3 TRFRET art	PPARg SRC-1 ag	PPARg SRC3 recr	SRC1 TRFRET art	PPARg SRC2 conf	PPARg SRC1 conf	PPARg SRC3 conf
COc1cc(SC)ccc1C(=O)N1CCCCCC1	0	0	0	0	0	0	-	-	-
Cc1ccc(NS(=O)(=O)c2cccc(C(=O)N/N=C/c3ccc4c(c3)OCCO4)c2)c(C)c1	0	0	0	0	0	0	-	-	-
COc1ccc(C(=O)Nc2cc(C(F)(F)F)ccc2Cl)cc1OC	0	0	-	0	0	-	-	-	-
Cc1nc(SCC(=O)Nc2ccccc2)c2oc3ccccc3c2n1	0	0	-	0	0	-	-	-	-
O=C(CN1N=C(c2ccccc2)CCC1=O)NCc1ccco1	0	0	0	0	0	0	-	-	-
Brc1ccc(C2=NC(Cc3ccccc3)CO2)cc1 (configuration not stated)	0	0	0	0	0	0	-	-	-
O=C(O)CCCC(=O)Nc1c(F)c(F)c(F)c(F)c1F	0	0	0	0	0	0	-	-	-
CCOC(=O)c1c(NC(=S)Nc2ccc(OC)cc2)sc2c1CCC2	0	0	0	0	0	0	-	-	-
CCCc1cc(C(=O)Nc2ccccc2C(=O)OC)no1	0	0	-	0	0	-	-	-	-
